In PubChem BioAssay:
Calls of active or inactive are those of the source. How the calls were made is not given here.

biological target: Pantothenate synthetase (Mycobacterium tuberculosis (strain ATCC 25618 / H37Rv)) (UniProt P9WIL5); assay: Recombinant Mtb pantothenate synthetase (PanC) inhibitors, coupled enzyme, confirmatory (AID 375); settings: coupled enzyme assay; at 10 µM, hits give high values;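 further: 0% = full reaction with vehicle and 100% = no enzyme background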
Sequence (P9WIL5 whole entry, looked up): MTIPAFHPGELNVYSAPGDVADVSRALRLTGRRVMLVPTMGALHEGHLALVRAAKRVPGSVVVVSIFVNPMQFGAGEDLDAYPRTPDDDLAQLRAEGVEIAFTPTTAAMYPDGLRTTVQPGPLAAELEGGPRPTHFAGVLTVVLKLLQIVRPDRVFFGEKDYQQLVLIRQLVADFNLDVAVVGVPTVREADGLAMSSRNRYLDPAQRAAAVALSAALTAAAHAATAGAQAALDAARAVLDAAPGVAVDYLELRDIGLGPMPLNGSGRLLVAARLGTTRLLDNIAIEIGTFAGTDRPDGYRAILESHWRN

Structure (SMILES) | inhibition
COc1ccc(C(CNC(=O)c2ccc(OCC3CCCO3)cc2)N2CCOCC2)cc1 (configuration not stated) | 0% (inactive)
O=C(CSc1ncc(-c2ccc(F)cc2)[nH]1)N1CCCCC1 | 0% (inactive)
COc1ccccc1N1C(=O)CC(Sc2nc(C)cc(C)n2)C1=O (configuration not stated) | 0% (inactive)
CC1(C)NC(=O)N(CC(O)CN(Cc2ccccc2)Cc2ccccc2)C1=O (configuration not stated) | 0% (inactive)
COCn1c(COc2ccccc2)nc2ccccc21 | 0% (inactive)
CC(CN1CCOCC1)(NS(=O)(=O)c1ccccc1)c1ccccc1 (configuration not stated) | 1% (inactive)
Cc1cccc2c(=O)oc(-c3ccc4c(c3)C(=O)N(CC3CCCO3)C4=O)nc12 (configuration not stated) | 0% (inactive)
COCCn1nnnc1C(c1cc2cc(C)cc(C)c2[nH]c1=O)N1CCN(c2ccccc2F)CC1 (configuration not stated) | 2% (inactive)
c1ccc(-c2nc3nonc3c3nc4ccccc4n23)cc1 | 2% (inactive)
CCOC(=O)N1CCN(C(=O)CN(C)S(=O)(=O)c2ccc(OC)c(OC)c2)CC1 | 0% (inactive)
CCOC(=O)C1CCN(CC(=O)c2c(C)[nH]c3ccccc23)CC1 | 1% (inactive)
O=C(CCCCCn1c(=O)[nH]c2ccsc2c1=O)N1CCCCC1 | 5% (inactive)
CC(=O)C1=C(C)NC(C)=C(C(C)=O)C1c1cccs1 | 0% (inactive)
COc1cc(CC(=O)NCc2ccc3c(c2)OCO3)cc(OC)c1OC | 1% (inactive)
O=C1CC(Cc2ccccc2)C(=O)N1CCc1ccc2c(c1)OCO2 (configuration not stated) | 3% (inactive)
CCc1nnc(NC(=O)OCc2ccccc2)s1 | 0% (inactive)
CCN1CCN(c2nc(-c3cccnc3)nc3ccccc23)CC1 | 0% (inactive)
